Measurements: PubChem BioAssay (NCATS)
Results filed as inconclusive are left out. Activity calls are given as the source filed them. Unless noted, the call rests on the fitted dose curve; in most records, active means well fitted curve in the direction sought with a large enough effect; inconclusive means small, poorly fitted or top-dose-only effect, or another doubt; inactive means no such curve, though single readings can be large; an effect the other way counts as inactive or inconclusive.

Key:
[1] = molecular target: Lysosomal acid glucosylceramidase (Homo sapiens) (UniProt P04062); experiment: Glucocerebrosidase-p2 (AID 348; in the data active means potency below about 10 µM; further: potency means the concentration at half of the fitted maximal effect); conditions: purified GBA, blue fluorogenic substrate, 40 min
How it was run: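 Normal human glucocerebrosidase (0.2 nM) with blue fluorogenic substrate (80 uM final) in citrate/phosphate pH 5.9 with 10mM sodium taurocholate, 0.01% tween-20; 40 min RT, NaOH/glycine stop; fluorescence Ex 365/Em 440; AC50 from a titration from 0.6 nM upwards.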

[2] = molecular target: Cytochrome P450 1A2 (Homo sapiens) (UniProt P05177); experiment: p450-cyp1a2 (AID 410; calls by dose curve; further: potency means the concentration at half of the fitted maximal effect;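 on activity change, negative = inhibition: -100% = full effect of reference inhibitor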); conditions: recombinant CYP1A2, luciferin-ME demethylation, luminescence; series mostly up to 11.4 µM
How it was run: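 Luminescent demethylation readout: Luciferin-ME (100uM, equal to Km) turned over by 20nM CYP1A2 for 60 min at room temperature after NADPH regeneration addition, following 10 min compound preincubation. Normalization used 57 uM furafylline as full inhibition.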

[3] = NFAT Signaling Pathway (AID 444; active means well fitted curve in either direction with a large enough effect, not every such curve was filed as active;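 further: carbachol stimulus at about its EC50 of 1 µM final; on the % scale 0 is the no-effect control and ±100 the full control effect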); conditions: Jurkat NFAT-bla M1, carbachol, beta-lactamase ratio, 5 h; at 7.69 µM (top of the series) unless noted
How it was run: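 Read-out: CCF4 FRET ratio (460 nm/530 nm) after 1 h RT dye loading, used for %activity and AC50 from titration series. Cells: Jurkat NFAT-β-lactamase/M1 line, treated with compound plus 1 uM carbachol for 5 h, 37 °C.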

[4] = Stat Signaling Pathway (AID 446; active means well fitted curve in either direction with a large enough effect, not every such curve was filed as active;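 further: ME-180 cervical cancer cells given 40 pM IL-6 alongside compound; SIE-controlled beta-lactamase reporter measured as 460/530 nm FRET emission ratio; on the % scale 0 is the no-effect control and ±100 the full control effect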); conditions: ME-180 SIE beta-lactamase reporter, IL-6 stimulated, 5 h; at 7.69 µM (top of the series) unless noted
How it was run: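 Overnight-plated ME-180 cells bearing a STAT Inducible Element beta-lactamase reporter; 5 h co-exposure to compound and 40 pM IL-6; values normalized to 300 pM IL-6 and 125 nM JAK inhibitor controls.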

[5] = molecular target: Glucocorticoid receptor (Homo sapiens) (UniProt P04150); experiment: GR-EFC Redistribution (AID 451; calls by dose curve; further: potency means the concentration at half of the fitted maximal effect); conditions: CHO-K1 GR-EFC translocation, beta-gal luminescence, 2 h
How it was run: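 Translocation of GR-ED fusion to nuclear EA restores b-gal, read by luminescence after 1 h room-temperature detection. Engineered CHO-K1 biosensor cells, 1,000/well, exposed 2 h at 37 C to titrations up to 46 uM final.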

[6] = molecular target: Mitogen-activated protein kinase 10 (Mus musculus) (UniProt Q61831); experiment: JNK3 AlphaScreen Assay (AID 530; active means well fitted curve in either direction with a large enough effect, not every such curve was filed as active;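 further: kinase came from lysate of stimulated human HepG2 cells; signal reports phosphorylation of biotinylated GST-cJun 1-79 at Ser73 with 10 µM ATP; on the % scale 0 is the no-effect control and ±100 the full control effect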); conditions: JNK3 lysate, c-Jun phosphorylation; series mostly up to 57.1 µM
How it was run: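 qHTS titrations with 15 min compound pre-incubation before adding ATP (10 uM final). Read-out: AlphaScreen of Ser73-phosphorylated biotin-GST-cJun using HepG2 lysate JNK3 activated by IL-1β and TNFα.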

[7] = molecular target: 3',5'-cyclic-AMP phosphodiesterase 4B (Homo sapiens) (UniProt Q07343); experiment: qHTS Assay for Inhibitors of PDE-IV (AID 607; active means well fitted activation curve with a large enough effect in the main read-out, with a control signal flat, not every such curve was filed as active; further: % of control where 0% means no effect); conditions: HEK293 ACTOne CNG channel cells, membrane potential fluorescence; series mostly up to 22.9 µM
How it was run: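 Live HEK293 cells with a modified cyclic nucleotide-gated (CNG) channel report intracellular cAMP via membrane-potential dye fluorescence (ex 535/em 590 nm). Endogenous PDE-IV was targeted. Compounds were tested at up to 22.9 uM final; RO 20-1724 100 uM served as control.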

[8] = AP1 Signaling Pathway (AID 357; active means well fitted curve in either direction with a large enough effect, not every such curve was filed as active;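 further: ME-180 reporter cells stimulated with EGF at its EC50 level; on the % scale 0 is the no-effect control and ±100 the full control effect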); conditions: ME-180 (cervical carcinoma) AP-1-bla reporter, EGF-induced, beta-lactamase ratio, 5 h; at 7.69 µM (top of the series) unless noted
How it was run: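 A ratiometric CCF4 readout (405 nm excitation; 460 and 530 nm emission) quantified AP-1-driven beta-lactamase in ME-180 cells after 5 h with compound and EC50 EGF; AC50 values were derived for activators and inhibitors.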

[9] = molecular target: Glucocorticoid receptor (Homo sapiens) (UniProt P04150); experiment: GR-GFP Redistribution (AID 450;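 active means compounds whose dose series gives a full or clear partial fitted curve of increased nuclear translocation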; further: potency means the concentration at half of the fitted maximal effect); conditions: U2OS GR-GFP nuclear translocation, laser cytometry, 2 h
[10] = molecular target: Guanine nucleotide-binding protein G(i) subunit alpha-1 (Homo sapiens) (UniProt P63096); experiment: qHTS Assay for Inhibitors of RGS12 GoLoco Motif Activity (Green Fluorophore) (AID 879); conditions: Galphai1/FITC-RGS12 GoLoco peptide, fluorescence polarization; series mostly up to 57.1 µM;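 further: 0% = labeled peptide with Gαi1 and full inhibition = labeled peptide alone without protein; negative values mean loss of peptide binding seen as reduced polarization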
How it was run: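 A drop in FITC polarization marked displacement of the FITC-tagged RGS12 GoLoco peptide (10 nM) from Gαi1 (50 nM). Compounds were incubated 10 min at room temperature in Tris pH 7.5 buffer containing 150 mM NaCl, 0.1 mM GDP and 0.05% NP40; unlabeled peptide titration served as control.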

[11] = molecular target: Cytochrome P450 3A4 (Homo sapiens) (UniProt P08684); experiment: qHTS Assay for Inhibitors and Substrates of Cytochrome P450 3A4 (AID 884); conditions: recombinant CYP3A4, Luciferin-PPXE luminescence; series mostly up to 57.1 µM; further: on the % scale 0 is the no-effect control and ±100 the full control effect; nearly all actives have a fitted effect of over 50% in size
How it was run: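 Luminescent readout of luciferin produced by CYP3A4 (20 nM) dealkylation of Luciferin-PPXE, 25 uM (its KM). NADPH-driven reaction ran 60 min at RT after 10 min compound preincubation; data scaled to 57 uM ketoconazole as 100% inhibition.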

[12] = qHTS Assay for Identification of Small Molecule Agonists for Thrombopoietin (TPO) Signaling Pathway (AID 917); conditions: TPO signaling pathway reporter cells, agonist qHTS; series mostly up to 38.5 µM; further: on the % scale 0 is the no-effect control and ±100 the full control effect
How it was run: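 Ba/F3 (mouse) + hTPO receptor + GpIIb-promoter luciferase; IL-3 withdrawn overnight; compound + 26 pM TPO (EC50), 24 hrs, 37 C, 5% CO2; Steadylite luminescence, 10 min RT.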

[13] = molecular target: Muscarinic acetylcholine receptor M1 (Rattus norvegicus) (UniProt P08482); experiment: qHTS Assay for Antagonists of Acetylcholine Muscarinic M1 Receptor: Kinetic Measurement of Intracellular Calcium Response (AID 943); conditions: M1-expressing cells, kinetic intracellular calcium fluorescence; series mostly up to 35.3 µM;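 further: Fluo-4 calcium signal as peak divided by basal fluorescence over 4 min; nearly all actives have a fitted effect of over 75% in size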
How it was run: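 Antagonism measured as reduction of carbachol-evoked (EC80, 100 nM final) calcium flux in rat M1-CHO cells after 10 min compound exposure. Fluo-4 signal read kinetically; ratio of maximal to basal fluorescence.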

[14] = molecular target: Muscarinic acetylcholine receptor M1 (Rattus norvegicus) (UniProt P08482); experiment: qHTS Assay for Antagonists of Acetylcholine Muscarinic M1 Receptor: Measurement of IP-One Response (AID 944); conditions: CHO-M1 cells, IP-One HTRF, antagonist mode; series mostly up to 46.1 µM; further: nearly all actives have a fitted effect of over 75% in size
How it was run: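 IP1 accumulation measured via TR-FRET between d2-IP1 and Eu-cryptate anti-IP1 antibody after carbachol (200 nM, EC80) stimulation for 30 min; rat M1-transfected CHO cells received compound 10 min before agonist.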

[15] = molecular target: Pyruvate kinase (Leishmania mexicana) (UniProt Q27686); experiment: qHTS Validation Assay for Inhibitors of Leishmania Mexicana Pyruvate Kinase (AID 945);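 further: 0% = DMSO only neutral control wells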; conditions: purified L. mexicana pyruvate kinase, enzyme activity, E451W mutant enzyme; series mostly up to 57.5 µM
How it was run: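 qHTS eight-point titrations against 0.2 nM LmPYK (E451W) in imidazole buffer pH 7.2 with 0.5 mM PEP, 0.1 mM ADP; 1 h, room temperature. Readout: PKLight luminescence, normalized to neutral DMSO wells.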

[16] = molecular target: Pyruvate kinase PKM (Homo sapiens) (UniProt P14618); experiment: qHTS Assay for Activators of Human Muscle Pyruvate Kinase (AID 954; active means well fitted curve in the direction sought with a large enough effect, not every such curve was filed as active;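 further: 0% = uninhibited enzyme and -100% = no enzyme or full thiadiazolimine inhibition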); conditions: purified human muscle pyruvate kinase, luciferase-coupled luminescence, 1 h; series mostly up to 57.5 µM
How it was run: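 Screening used highly purified human pyruvate kinase M2 under submaximal activity, with PEP at its Km and ADP below Km. After an hour at room temperature, ATP was read by luciferase luminescence.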

[17] = molecular target: Alpha-galactosidase (Coffea arabica) (UniProt Q42656); experiment: Counterscreen for Glucocerebrosidase Inhibitors: qHTS Assay for Coffee Bean alpha-Galactosidase at pH 4.5 (AID 957); conditions: purified coffee bean alpha-galactosidase, fluorogenic substrate; series mostly up to 76.9 µM;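 further: plate controls were enzyme alone for no effect and no enzyme for full effect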
How it was run: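 Fluorogenic qHTS at pH 4.5 (citrate buffer with Tween-20): 2 nM enzyme, 80 uM 4-MU-alpha-galactoside substrate, compound titrated 0.7 nM to 77 uM, 20 min room temperature. Glycine/NaOH stop; 4-MU read Ex 365/Em 440; Hill-equation AC50 against no-enzyme and enzyme controls.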

[18] = molecular target: Alpha-galactosidase A (Homo sapiens) (UniProt P06280); experiment: Counterscreen for Glucocerebrosidase Inhibitors: qHTS Assay for Human alpha-Galactosidase at pH 4.5 (AID 992); conditions: purified enzyme, fluorogenic substrate; series mostly up to 76.9 µM; further: 0% is about no effect
How it was run: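 Each compound is preincubated briefly with 2 nM enzyme before substrate addition (80 uM); plates then sit 20 min at ambient temperature, are quenched with 1M NaOH/1M glycine, and read fluorometrically.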

[19] = molecular target: alpha-glucosidase (Oryza sativa, rice) (UniProt Q653V4); experiment: Counterscreen for Glucocerebrosidase Inhibitors: qHTS Assay for Rice alpha-Glucosidase at pH 5.0 (AID 997); conditions: rice alpha-glucosidase enzyme activity; series mostly up to 76.9 µM;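 further: 0% = full activity with enzyme and -100% = basal without enzyme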
How it was run: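 Endpoint fluorogenic assay at pH 5.0: compounds (0.7 nM to 77 uM) titrated against 4 nM rice enzyme and 400 uM 4-MU-alpha-glucoside for 20 min at room temperature; NaOH/glycine stop, read ex 365/em 440 nm, Hill-fitted AC50.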

[20] = molecular target: Alpha-galactosidase (Coffea arabica) (UniProt Q42656); experiment: Counterscreen for Glucocerebrosidase Inhibitors: qHTS Assay for Coffee Bean alpha-Galactosidase at pH 5.9 (AID 998); conditions: coffee bean alpha-galactosidase enzyme assay; series mostly up to 76.9 µM;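 further: plate controls were uninhibited enzyme for no effect and no-enzyme basal signal for full effect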
How it was run: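 Fluorogenic 4-MU substrate hydrolysis, 80 uM substrate and 2 nM coffee bean alpha-galactosidase, pH 5.9 citrate buffer, 20 min at room temperature, then NaOH/glycine stop. Titration 0.7 nM–77 uM, normalized to no-enzyme and enzyme controls, AC50 via Hill equation.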

[21] = molecular target: Cytochrome P450 2C9 (Homo sapiens) (UniProt P11712); experiment: qHTS Assay for Inhibitors and Substrates of Cytochrome P450 2C9 (AID 883); conditions: recombinant CYP2C9, luciferin-H luminescence, 60 min; series mostly up to 57.1 µM; further: nearly all actives have a fitted effect of over 60% in size; further: potency means the concentration at half of the fitted maximal effect
How it was run: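 Turnover of Luciferin-H (100uM, KM) by 10nM human CYP2C9 was measured over 60 min at 37C with NADPH regeneration; inhibitors and some substrates reduce luminescence. Data normalized to sulphaphenazole 57uM.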

[22] = molecular target: Cytochrome P450 3A4 (Homo sapiens) (UniProt P08684); experiment: qHTS Assay for Activators of Cytochrome P450 3A4 (AID 885); conditions: recombinant CYP3A4, Luciferin-PPXE luminescence, 60 min; series mostly up to 57.1 µM; further: nearly all actives have a fitted effect of over 65% in size
How it was run: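 Using 20nM recombinant human CYP3A4 in potassium phosphate (200mM), substrate Luciferin-PPXE at 25uM, luminescent luciferin detection followed a 60-min RT NADPH reaction; data scaled to 57 uM ketoconazole.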

[23] = molecular target: Cytochrome P450 2D6 (Homo sapiens) (UniProt P10635); experiment: qHTS Assay for Inhibitors and Substrates of Cytochrome P450 2D6 (AID 891); conditions: recombinant CYP2D6, luciferin-ME EGE luminescence; series mostly up to 11.4 µM; further: potency means the concentration at half of the fitted maximal effect; nearly all actives have a fitted effect of over 60% in size
How it was run: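 Luminescent read-out of luciferin formed by 5 nM human CYP2D6 demethylating 30 uM Luciferin-ME EGE (Km level) over 60 min at room temperature after NADPH regeneration addition. Data normalized to full inhibition by 1.43 uM quinidine.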

[24] = molecular target: Cytochrome P450 2C19 (Homo sapiens) (UniProt P33261); experiment: qHTS Assay for Inhibitors and Substrates of Cytochrome P450 2C19 (AID 899); conditions: recombinant CYP2C19, luciferin-H EGE luminescence; series mostly up to 11.4 µM; further: potency means the concentration at half of the fitted maximal effect; nearly all actives have a fitted effect of over 60% in size
How it was run: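 Reactions contain 5nM enzyme, 10uM Luciferin-H EGE (KM) and 50mM KPO4; compound preincubates 10 min at 37C, NADPH regeneration starts turnover for 60 min. Luminescence after detection reagent gives activity.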

Muscarinic acetylcholine receptor M1 (Rattus norvegicus), sequence (P08482 whole entry, looked up): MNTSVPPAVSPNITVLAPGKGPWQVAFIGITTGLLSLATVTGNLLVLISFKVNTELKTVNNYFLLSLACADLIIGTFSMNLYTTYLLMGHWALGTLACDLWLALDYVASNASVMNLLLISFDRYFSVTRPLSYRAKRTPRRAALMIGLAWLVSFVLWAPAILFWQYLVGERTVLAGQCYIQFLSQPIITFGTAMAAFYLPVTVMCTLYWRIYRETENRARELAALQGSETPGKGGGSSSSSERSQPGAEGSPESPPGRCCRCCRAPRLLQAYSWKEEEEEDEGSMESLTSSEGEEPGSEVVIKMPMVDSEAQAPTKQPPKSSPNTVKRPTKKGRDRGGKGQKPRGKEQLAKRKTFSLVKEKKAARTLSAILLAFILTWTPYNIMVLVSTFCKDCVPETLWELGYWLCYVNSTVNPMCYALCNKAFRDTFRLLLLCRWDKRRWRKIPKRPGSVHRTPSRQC
Cytochrome P450 1A2 (Homo sapiens), sequence (P05177 whole entry, looked up): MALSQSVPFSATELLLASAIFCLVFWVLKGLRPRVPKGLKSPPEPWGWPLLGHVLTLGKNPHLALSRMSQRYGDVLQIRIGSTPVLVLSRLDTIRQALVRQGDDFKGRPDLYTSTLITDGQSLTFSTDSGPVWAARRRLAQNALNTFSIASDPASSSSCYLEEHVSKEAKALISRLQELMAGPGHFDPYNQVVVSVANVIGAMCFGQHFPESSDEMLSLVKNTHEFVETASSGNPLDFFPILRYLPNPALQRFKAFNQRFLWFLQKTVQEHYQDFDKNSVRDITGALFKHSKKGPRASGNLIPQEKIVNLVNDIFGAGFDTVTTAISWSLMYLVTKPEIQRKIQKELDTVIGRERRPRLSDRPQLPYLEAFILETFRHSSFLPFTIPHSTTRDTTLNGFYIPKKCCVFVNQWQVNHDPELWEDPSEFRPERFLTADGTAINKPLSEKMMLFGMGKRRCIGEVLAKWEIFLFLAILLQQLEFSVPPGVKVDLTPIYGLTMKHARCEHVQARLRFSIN
Lysosomal acid glucosylceramidase (Homo sapiens), sequence (P04062 whole entry, looked up): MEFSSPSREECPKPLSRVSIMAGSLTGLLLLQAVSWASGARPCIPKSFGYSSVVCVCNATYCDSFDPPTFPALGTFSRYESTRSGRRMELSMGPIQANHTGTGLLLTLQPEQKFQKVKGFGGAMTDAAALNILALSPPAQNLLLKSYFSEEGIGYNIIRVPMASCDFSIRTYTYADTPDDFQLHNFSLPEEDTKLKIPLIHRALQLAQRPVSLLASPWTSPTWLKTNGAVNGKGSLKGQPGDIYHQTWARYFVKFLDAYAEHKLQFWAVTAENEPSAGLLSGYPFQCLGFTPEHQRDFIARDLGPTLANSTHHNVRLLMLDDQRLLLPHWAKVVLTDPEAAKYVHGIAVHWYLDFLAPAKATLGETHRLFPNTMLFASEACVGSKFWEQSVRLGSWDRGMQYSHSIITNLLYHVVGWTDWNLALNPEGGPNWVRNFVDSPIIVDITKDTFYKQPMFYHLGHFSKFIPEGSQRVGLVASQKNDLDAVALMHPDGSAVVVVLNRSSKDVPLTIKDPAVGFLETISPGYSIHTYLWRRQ
3',5'-cyclic-AMP phosphodiesterase 4B (Homo sapiens), sequence (Q07343 whole entry, looked up): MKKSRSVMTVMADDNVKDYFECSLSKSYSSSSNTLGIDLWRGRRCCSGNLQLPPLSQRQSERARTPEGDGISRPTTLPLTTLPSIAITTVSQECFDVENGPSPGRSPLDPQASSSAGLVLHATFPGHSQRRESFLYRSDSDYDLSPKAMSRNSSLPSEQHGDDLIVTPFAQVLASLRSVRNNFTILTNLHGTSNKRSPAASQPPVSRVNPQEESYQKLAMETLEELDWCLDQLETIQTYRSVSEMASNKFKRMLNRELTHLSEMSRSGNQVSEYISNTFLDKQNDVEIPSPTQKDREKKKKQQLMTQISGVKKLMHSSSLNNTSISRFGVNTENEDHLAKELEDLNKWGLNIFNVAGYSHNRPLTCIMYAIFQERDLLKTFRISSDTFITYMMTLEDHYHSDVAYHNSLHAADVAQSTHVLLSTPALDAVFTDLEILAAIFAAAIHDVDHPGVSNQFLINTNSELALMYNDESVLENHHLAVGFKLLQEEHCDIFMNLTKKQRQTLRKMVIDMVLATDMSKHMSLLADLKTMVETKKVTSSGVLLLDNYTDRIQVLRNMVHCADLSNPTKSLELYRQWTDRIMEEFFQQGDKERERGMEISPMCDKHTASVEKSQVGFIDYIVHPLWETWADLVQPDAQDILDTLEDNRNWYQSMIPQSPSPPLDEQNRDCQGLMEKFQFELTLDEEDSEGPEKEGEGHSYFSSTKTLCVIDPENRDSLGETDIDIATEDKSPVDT
Alpha-galactosidase (Coffea arabica), sequence (Q42656 whole entry, looked up): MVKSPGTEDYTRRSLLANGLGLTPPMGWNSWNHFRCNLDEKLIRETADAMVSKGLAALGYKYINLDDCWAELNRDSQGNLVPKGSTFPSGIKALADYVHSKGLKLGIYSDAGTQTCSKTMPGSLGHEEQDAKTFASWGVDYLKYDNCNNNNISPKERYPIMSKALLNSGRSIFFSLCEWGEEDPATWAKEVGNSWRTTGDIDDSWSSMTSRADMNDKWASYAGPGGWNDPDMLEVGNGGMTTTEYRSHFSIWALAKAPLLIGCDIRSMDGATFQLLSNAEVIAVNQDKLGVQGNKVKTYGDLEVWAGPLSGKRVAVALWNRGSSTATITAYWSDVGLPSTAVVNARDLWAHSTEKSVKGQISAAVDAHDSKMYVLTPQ
Glucocorticoid receptor (Homo sapiens), sequence (P04150 whole entry, looked up, the tested form may be a part): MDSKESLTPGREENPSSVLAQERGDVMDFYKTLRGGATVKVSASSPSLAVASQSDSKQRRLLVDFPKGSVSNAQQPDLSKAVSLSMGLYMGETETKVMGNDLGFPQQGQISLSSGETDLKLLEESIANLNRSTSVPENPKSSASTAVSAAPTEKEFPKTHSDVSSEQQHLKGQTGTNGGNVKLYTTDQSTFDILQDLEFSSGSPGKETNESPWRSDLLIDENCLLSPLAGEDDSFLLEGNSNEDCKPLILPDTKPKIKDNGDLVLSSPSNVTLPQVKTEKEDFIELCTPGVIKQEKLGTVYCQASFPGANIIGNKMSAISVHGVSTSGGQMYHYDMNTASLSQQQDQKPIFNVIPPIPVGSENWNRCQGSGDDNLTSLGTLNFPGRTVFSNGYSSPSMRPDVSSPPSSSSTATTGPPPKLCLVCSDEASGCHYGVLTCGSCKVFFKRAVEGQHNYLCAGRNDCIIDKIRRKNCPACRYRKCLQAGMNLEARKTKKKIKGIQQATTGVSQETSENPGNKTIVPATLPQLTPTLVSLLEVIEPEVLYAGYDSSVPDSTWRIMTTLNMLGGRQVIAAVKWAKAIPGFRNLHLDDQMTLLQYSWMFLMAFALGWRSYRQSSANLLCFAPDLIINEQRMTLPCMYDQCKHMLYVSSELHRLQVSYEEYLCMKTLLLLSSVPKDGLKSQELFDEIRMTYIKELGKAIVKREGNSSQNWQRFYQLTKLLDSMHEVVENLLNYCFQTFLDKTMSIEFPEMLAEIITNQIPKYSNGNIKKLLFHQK
Cytochrome P450 2C9 (Homo sapiens), sequence (P11712 whole entry, looked up): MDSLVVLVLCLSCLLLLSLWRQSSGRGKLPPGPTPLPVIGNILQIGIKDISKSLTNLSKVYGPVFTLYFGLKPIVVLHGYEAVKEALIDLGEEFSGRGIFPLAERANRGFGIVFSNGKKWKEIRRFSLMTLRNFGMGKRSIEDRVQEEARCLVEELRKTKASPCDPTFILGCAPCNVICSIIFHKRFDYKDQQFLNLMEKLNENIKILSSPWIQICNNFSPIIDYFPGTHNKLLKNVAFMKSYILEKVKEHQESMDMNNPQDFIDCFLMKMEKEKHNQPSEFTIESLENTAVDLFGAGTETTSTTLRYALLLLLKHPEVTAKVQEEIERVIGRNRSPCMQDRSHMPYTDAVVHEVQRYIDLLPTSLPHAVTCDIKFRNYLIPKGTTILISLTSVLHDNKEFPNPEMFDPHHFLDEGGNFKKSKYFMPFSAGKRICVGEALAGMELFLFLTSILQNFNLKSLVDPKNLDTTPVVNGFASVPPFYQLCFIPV
Guanine nucleotide-binding protein G(i) subunit alpha-1 (Homo sapiens), sequence (P63096 whole entry, looked up): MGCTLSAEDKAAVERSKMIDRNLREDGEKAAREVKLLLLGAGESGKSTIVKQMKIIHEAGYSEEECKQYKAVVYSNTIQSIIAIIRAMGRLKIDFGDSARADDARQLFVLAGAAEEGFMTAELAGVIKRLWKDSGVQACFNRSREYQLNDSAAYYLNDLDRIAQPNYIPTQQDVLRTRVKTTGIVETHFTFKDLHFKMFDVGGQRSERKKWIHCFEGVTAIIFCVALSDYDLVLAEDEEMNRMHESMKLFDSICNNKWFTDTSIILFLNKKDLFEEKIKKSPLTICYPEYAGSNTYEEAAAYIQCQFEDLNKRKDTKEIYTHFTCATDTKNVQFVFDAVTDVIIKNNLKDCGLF
Cytochrome P450 3A4 (Homo sapiens), sequence (P08684 whole entry, looked up): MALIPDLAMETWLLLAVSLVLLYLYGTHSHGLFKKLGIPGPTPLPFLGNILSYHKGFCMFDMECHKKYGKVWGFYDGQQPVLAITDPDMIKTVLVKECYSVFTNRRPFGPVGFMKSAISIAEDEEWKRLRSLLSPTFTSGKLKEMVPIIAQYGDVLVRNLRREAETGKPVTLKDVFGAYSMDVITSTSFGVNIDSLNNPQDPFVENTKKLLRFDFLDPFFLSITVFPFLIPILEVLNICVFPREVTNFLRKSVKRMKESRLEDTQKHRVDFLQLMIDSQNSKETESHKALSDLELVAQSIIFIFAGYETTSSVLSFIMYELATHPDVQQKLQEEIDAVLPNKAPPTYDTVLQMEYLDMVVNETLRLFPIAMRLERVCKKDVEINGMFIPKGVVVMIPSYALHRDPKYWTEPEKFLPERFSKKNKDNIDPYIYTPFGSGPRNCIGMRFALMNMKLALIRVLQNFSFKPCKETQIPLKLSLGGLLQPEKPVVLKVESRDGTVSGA

COc1cc2c(cc1O)C[C@@H]1c3c(cc(O)c(OC)c3-2)CCN1C
active: Potency [2] 3.98 µM
inactive: Potency [1] > 11.4 µM | activity change, negative = inhibition [3] -0.493% | activity, negative = inhibition [4] 0.101% | Potency [5] > 9.22 µM | activity change, negative = inhibition [6] 4.75% [at 11.4 µM] | outcome [7]

C#CCN[C@@H](C)Cc1ccccc1
inactive: activity change, negative = inhibition [8] 1.81% [at 38 µM] | activity change, negative = inhibition [3] 0.0477% [at 38 µM] | activity, negative = inhibition [4] -23.9% [at 38 µM] | Potency [9] > 46 µM | Potency [5] > 46 µM | Potency [6] | outcome [7] | outcome [10] | Potency [11] | outcome [12] | Potency [13] | Potency [14] | outcome [15] | outcome [16] | outcome [17] | outcome [18] | outcome [19] | outcome [20]
active: Potency [2] 15.8 µM

O=C(O)CN1CCN(CC(=O)O)CC(=O)[O][Hg][O]C(=O)C1
active: Potency [1] 0.199 µM | Potency [21] 1.26 µM | Potency [23] 3.16 µM | Potency [24] 0.794 µM
inactive: activity change, negative = inhibition [8] 18.9% | activity, negative = inhibition [4] 1.17% | activity change, negative = inhibition [6] -1.36% [at 11.4 µM] | outcome [7] | activity change, positive = activation [22] -78.1% [at 11.4 µM]

COC1=C(C)C(=O)c2c(c(COC(N)=O)c3n2C[C@@H]2[C@@H]3N2C)C1=O (stereo partly specified)
inactive: Potency [1] > 11.4 µM | Potency [9] > 46 µM | Potency [5] > 9.22 µM | activity change, negative = inhibition [6] -0.1% [at 11.4 µM] | outcome [7]
active: Potency [23] 1.58 µM

c1cncc(CNCCN2CCNCC2)c1
inactive: Potency [1] > 11.4 µM | activity change, negative = inhibition [8] 5.14% | Potency [9] > 46 µM | Potency [5] > 9.22 µM | activity change, negative = inhibition [6] 1.33% [at 11.4 µM] | outcome [7]

C[C@@H]1O[C@H]1P(=O)(O)O
inactive: activity change, negative = inhibition [8] 0.559% [at 38 µM] | Potency [2] | activity change, negative = inhibition [3] 6.57% [at 38 µM] | activity, negative = inhibition [4] 22.2% [at 38 µM] | Potency [9] > 46 µM | Potency [5] > 46 µM | Potency [6] | outcome [7] | outcome [10] | Potency [21] | outcome [12] | Potency [13] | Potency [14] | outcome [15] | outcome [16] | outcome [17] | outcome [18] | outcome [19] | outcome [20]
